The values below come from PubChem BioAssay (EPA / NIEHS).

Broadly, the AC50 is the midpoint of the concentration-response curve, whichever way the signal moves.

Results filed as inconclusive are left out. Where a structure was tested more than once in an assay, its records may differ in their call. The source made the active and inactive calls. The calls were made as follows, unless noted: active = hit-call score of the fitted dose curve at least 0.9, where 1 is the maximum; inactive = score below 0.9.

A short description of experiment [1]: APR_HepG2_CellCycleArrest_24hr: Apredica 24-hour HepG2 Assay for Cell Cycle Arrest (AID 2282905).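 Also: cell cycle arrest scored as ratio of 2N to 4N nuclear DNA content.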 The conditions noted are these: imaging, actives raise or lower the signal. The method, boiled down: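 HepG2 cells were exposed to compounds at 0.39–200 uM (ten concentrations, duplicate) in 0.5% v/v DMSO for 24 hr. After formaldehyde fixation and Triton permeabilization, Hoechst 33342-stained nuclei were imaged at 20x; DNA content was quantified, with bidirectional fitting against DMSO.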

Experiment [2] is described as follows: APR_HepG2_NuclearSize_24hr: Apredica 24-hour HepG2 Assay for Nuclear Size (AID 2282907). Conditions: high-content imaging, actives raise or lower the signal. The method, boiled down: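 HepG2 human liver cells were exposed for 24 hr to compounds at 0.39–200 uM (ten concentrations, duplicate) in 0.5% v/v DMSO. They were then formaldehyde-fixed, Triton-permeabilized and Hoechst 33342-stained, and nuclear diameter was imaged at 20x. Bidirectional fits were made against DMSO.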

Experiment [3] in a line: APR_HepG2_CellLoss_24hr: Apredica 24-hour HepG2 Assay for Cell Loss (AID 2282908).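 As to AC50: fit in both directions so a hit may be cell loss or gain.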 Conditions: high-content imaging. The method, boiled down: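 Compounds were tested at 0.39–200 uM in duplicate with 0.5% v/v DMSO final. Cells were then fixed in 3.7% formaldehyde, Hoechst 33342 nuclei were imaged at 20x by HCS, and cell number was fitted bidirectionally against DMSO.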
A short description of experiment [4]: APR_HepG2_MicrotubuleCSK_24hr: Apredica 24-hour HepG2 Assay for Microtubule CSK Stabilty (AID 2282909). Conditions: HepG2 microtubule cytoskeleton imaging, actives raise or lower the signal. The method, boiled down:
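HepG2 cells exposed 24 h to compounds at 0.39–200 uM (duplicate, 0.5% v/v DMSO final), then fixed, permeabilized and immunostained for alpha-tubulin with Hoechst 33342. Cytoskeleton imaged at 20x; bidirectional fit versus DMSO baseline.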

The nature of experiment [5]: APR_HepG2_MitoticArrest_24hr: Apredica 24-hour HepG2 Assay for Mitotic Arrest (AID 2282910). Conditions: high-content imaging, actives raise or lower the signal. The method, boiled down: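 HepG2 human liver cells were exposed to compounds at 0.39–200 uM (10 concentrations, duplicate) in 0.5% v/v DMSO for 24 hr, then fixed and immunostained for phospho-histone H3 with Hoechst 33342. Mitotic arrest came from HCS fluorescent imaging, fitted bidirectionally against DMSO.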

Experiment [6] can be described thus: APR_HepG2_MitoMembPot_24hr: Apredica 24-hour HepG2 Assay for Mitochondrial Membrane Potential (AID 2282911). The conditions noted are these: imaging, actives raise or lower the signal. The method, boiled down: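 HepG2, 24 hr dosing, 10 concentrations 0.39–200 uM, 0.5% DMSO final. Live-cell MitoTracker Red CMXRos 250 nM 30 min, then 3.7% formaldehyde fix. HCS fluorescence imaging, 20x; bidirectional fit vs DMSO baseline.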

Experiment [7] is described as follows: APR_HepG2_MitoMass_24hr: Apredica 24-hour HepG2 Assay for Mitochondrial Mass (AID 2282912). The conditions noted are these: high-content imaging, actives raise or lower the signal. A digest of the protocol: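 Human HepG2 liver cells were exposed for 24 hr to compounds at 0.39–200 uM (duplicates, 0.5% v/v DMSO final). They were stained live with 250 nM MitoTracker Red CMXRos for 30 min, fixed in 3.7% formaldehyde, and imaged by HCS fluorescence; signals were fitted bidirectionally against DMSO.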

Experiment [8] can be described thus: APR_HepG2_p53Act_24hr: Apredica 24-hour HepG2 Assay for p53 Activation (AID 2282913).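 Also: p53 protein immunofluorescence averaged per cell in HepG2 with Hoechst nuclei.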 The conditions noted are these: high-content imaging, actives raise or lower the signal. The method, boiled down: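 Read-out: Cy5 immunofluorescence for p53 in fixed, permeabilized HepG2, imaged by HCS with Hoechst-defined nuclei. Dosing was 24 hr at 0.39–200 uM in 0.5% DMSO. Curves were fitted bidirectionally relative to DMSO.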

Experiment [9] is described as follows: APR_HepG2_CellCycleArrest_72hr: Apredica 72-hour HepG2 Assay for Cell Cycle Arrest (AID 2282914). Conditions: high-content imaging, actives raise or lower the signal. A digest of the protocol: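 HepG2, 72 hr exposure, 10-point 0.39–200 uM, duplicate, 0.5% DMSO final. Fix 3.7% formaldehyde 30 min RT, Triton X-100 0.5%, Hoechst 33342 2 ug/mL. ArrayScan 20x, six fields/well; DNA content per nucleus; bidirectional fit vs DMSO.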

Experiment [10] in a line: APR_HepG2_CellLoss_72hr: Apredica 72-hour HepG2 Assay for Cell Loss (AID 2282915). The conditions noted are these: high-content imaging. The method, boiled down:
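HepG2 cells were exposed for 72 hr to compounds at 0.39–200 uM (ten concentrations, duplicate) in 0.5% v/v final DMSO. Nuclei were stained with Hoechst 33342 after 3.7% formaldehyde fixation, imaged at 20x, and counted; fits bidirectional versus DMSO.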

Experiment [11] can be described thus: APR_HepG2_P-H2AX_72hr: Apredica 72-hour HepG2 Assay for H2AX Phosphorylation (AID 2282916).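 Also: phospho-histone H2A.x immunostain intensity per cell marking DNA damage.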 The conditions noted are these: imaging, actives raise or lower the signal. The method, boiled down:
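HepG2 human liver cells were exposed for 72 hr to compounds at 0.39–200 uM (10 concentrations, duplicate per plate) in 0.5% v/v DMSO. Fixed, permeabilized cells were immunolabeled for phospho-histone H2A.x with Hoechst 33342 and imaged by HCS fluorescence; bidirectional fit versus DMSO.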

The nature of experiment [12]: APR_HepG2_MitoticArrest_72hr: Apredica 72-hour HepG2 Assay for Mitotic Arrest (AID 2282918). Conditions: high-content imaging, actives raise or lower the signal. A digest of the protocol: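 HepG2, 72 hr exposure, 0.39–200 uM in duplicate, 0.5% v/v DMSO final. Formaldehyde-fixed, Triton-permeabilized, anti-phospho-histone H3/FITC plus Hoechst. ArrayScan imaging at 20x; curves fit bidirectionally against DMSO baseline.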

Experiment [13] is described as follows: APR_HepG2_MicrotubuleCSK_72hr: Apredica 72-hour HepG2 Assay for Microtubule CSK Stabilty (AID 2282919). The conditions noted are these: HepG2 microtubule cytoskeleton, high-content imaging, actives raise or lower the signal. A digest of the protocol: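 HepG2 human liver cells were dosed for 72 h at ten concentrations from 0.39 to 200 uM in duplicate (0.5% v/v DMSO final). Fixed, permeabilized cells were immunostained for alpha-tubulin (Cy5) with a Hoechst counterstain and imaged at 20x.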

Experiment [14] can be described thus: APR_HepG2_P-H2AX_24hr: Apredica 24-hour HepG2 Assay for H2AX Phosphorylation (AID 2282920). The conditions noted are these: high-content imaging, actives raise or lower the signal. The method, boiled down:
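HCS fluorescence imaging of phospho-H2A.x immunostain (with Hoechst 33342 nuclear counterstain) in HepG2 after 24 hr compound exposure; 10 concentrations, 0.39–200 uM, duplicate wells, 0.5% v/v DMSO. Gain or loss of signal fitted relative to DMSO baseline.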

A short description of experiment [15]: APR_HepG2_StressKinase_72hr: Apredica 72-hour HepG2 Assay for Stress Kinase (AID 2282921). Conditions: HepG2 stress kinase (phospho-c-Jun) imaging, actives raise or lower the signal. The method, boiled down: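 Cells were exposed for 72 h to ten concentrations (0.39–200 uM, duplicate) at 0.5% v/v DMSO final, then fixed with 3.7% formaldehyde, permeabilized and immunostained for phospho-c-Jun (Cy3 secondary) with Hoechst nuclear counterstain.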

The nature of experiment [16]: APR_HepG2_StressKinase_24hr: Apredica 24-hour HepG2 Assay for Stress Kinase (AID 2282922). Conditions: HepG2 stress kinase (phospho-c-Jun) imaging, actives raise or lower the signal. A digest of the protocol:
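HepG2 cells exposed 24 hr to compound at 0.39–200 uM (10 concentrations, duplicate), 0.5% v/v DMSO final. Fixed in 3.7% formaldehyde, permeabilized with Triton X-100, immunolabeled for phospho-c-Jun with Hoechst 33342; HCS fluorescence imaging, bidirectional fit versus DMSO.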

Experiment [17] is described as follows: APR_HepG2_NuclearSize_72hr: Apredica 72-hour HepG2 Assay for Nuclear Size (AID 2282925). The conditions noted are these: high-content imaging, actives raise or lower the signal. A digest of the protocol:
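HepG2 cells were exposed to compounds at ten concentrations from 0.39 to 200 uM (duplicate, 0.5% DMSO final) for 72 hr. After fixation in 3.7% formaldehyde, nuclei were stained with Hoechst 33342 (2 ug/mL) and imaged at 20x.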

A short description of experiment [18]: ATG_CRE_CIS: Attagene CIS-FACTORIAL HepG2 Assay for human cAMP Responsive Element (CRE) binding protein 3 (AID 2282926). Conditions: HepG2 CRE cis-reporter, Attagene multiplexed mRNA; actives raise or lower the signal. A digest of the protocol: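 Endogenous CRE-binding activity in HepG2 is reported through a cis-regulated transfected reporter. Following a day of exposure, mRNA levels are determined by reverse transcription PCR and fluorescent fragment analysis; fits run in both directions versus DMSO.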

Experiment [19] addresses CCAAT/enhancer-binding protein beta (Homo sapiens) (UniProt P17676). As to the kind of experiment: ATG_C_EBP_CIS: Attagene CIS-FACTORIAL HepG2 Assay for human CCAAT/Enhancer Binding Protein (C/EBP) beta (AID 2282927). The conditions noted are these: HepG2 Attagene cis-factorial transcription factor reporter; actives raise or lower the signal. A digest of the protocol:
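RT-PCR/capillary electrophoresis fluorescence of reporter mRNA, 24 h post-dose, in HepG2 cells carrying transfected cis-promoter reporter units. Bidirectional curve fitting against DMSO baseline captures gain or loss of signal.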

A short description of experiment [20]: ACEA_ER_80hr: ACEA Biosciences xCELLigence Real-Time Cell Analysis on Estrogen Receptor Agonism for Proliferation (AID 2282667; active = hit-call score of the fitted dose curve at least 0.9, where 1 is the maximum). The conditions noted are these: T47D proliferation, impedance (xCELLigence), 80 h. The method, boiled down: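 Impedance readout (RT-CES) of T47D proliferation at 80 h post-dose; gain of signal vs DMSO baseline. Compounds: 8 conc, 1:4 serial, top 100 uM final, ≤0.5% DMSO; biological duplicate.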

Sequence of CCAAT/enhancer-binding protein beta (Homo sapiens) (P17676 whole entry, looked up): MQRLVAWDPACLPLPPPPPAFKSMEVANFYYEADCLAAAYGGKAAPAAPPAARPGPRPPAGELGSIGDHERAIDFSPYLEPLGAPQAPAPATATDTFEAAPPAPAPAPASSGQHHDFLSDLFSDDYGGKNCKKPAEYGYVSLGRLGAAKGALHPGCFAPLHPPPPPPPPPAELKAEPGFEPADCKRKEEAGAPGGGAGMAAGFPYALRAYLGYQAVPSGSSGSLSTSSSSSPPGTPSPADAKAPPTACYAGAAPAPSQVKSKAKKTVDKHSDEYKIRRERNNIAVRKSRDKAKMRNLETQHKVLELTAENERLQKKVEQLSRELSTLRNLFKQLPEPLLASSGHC

Turning to `O=C(O)C(F)(F)C(F)(F)C(F)(F)C(F)(F)C(F)(F)C(F)(F)F`, the call in experiment [1], in experiment [2], in [3], in [4], in experiment [5] and in experiment [6] was inactive. For the same compound, the call in experiment [7], in experiment [8], in experiment [9], in [13], in experiment [14] and in experiment [16] was inactive. In addition, the call in experiment [18] and in experiment [19] was inactive. The concentration at half-maximal activity (AC50) in [10] is 14.5 µM (active); in experiment [11] it was 13.6 µM (active); in [12], 8.69 µM (active); in experiment [15] it was 97.8 µM (active); in experiment [17] it was 6.95 µM (active).
With `OCC(O)CCl` (stereo not given), the result in [20], in experiment [18] and in [19] was inactive.
As to `CC(C)c1cccc(C(C)C)c1O`, the outcome in [20], in experiment [18] and in experiment [19] was inactive.
As to `O=C(c1ccccc1)C(Cl)Cl`, the compound was called inactive in experiment [20], in experiment [18] and in experiment [19].
Consider `C[C@]12CCC(=O)C[C@@H]1CC[C@@H]1[C@@H]2CC[C@]2(C)[C@@H](O)CC[C@@H]12`, for which the result in experiment [1], in [2], in experiment [3], in [4], in [5] and in [6] was inactive. For the same compound, the outcome in experiment [7], in experiment [8], in experiment [9], in experiment [12], in experiment [13] and in experiment [14] was inactive. Besides, the compound was called inactive in experiment [15], in experiment [16], in [17], in experiment [18] and in experiment [19]. The AC50 in experiment [10] is 64.5 µM (active); in [11] it was 91.2 µM (active).
Consider `Cn1sc(Cl)cc1=O`, for which the compound was classed as inactive in experiment [1], in experiment [2], in [4], in [6], in [9] and in experiment [16]. The compound was classed as inactive in experiment [17], in experiment [18] and in [19]. The AC50 in experiment [3] was 109 µM (active); in experiment [5] it was 110 µM (active); in experiment [7], 117 µM (active); in experiment [8] it was 113 µM (active); in experiment [10], 104 µM (active); in experiment [11], 109 µM (active). For the same compound, the half-maximal activity concentration (AC50) is 97.3 µM (active) in experiment [12], 135 µM (active) in experiment [13], 110 µM (active) in experiment [14] and 111 µM (active) in [15].
As to `C=CC(=O)OCCCCCC(C)C`, the compound was classed as inactive in experiment [1], in [2], in experiment [3], in experiment [4], in experiment [5] and in experiment [6]. The compound was classed as inactive in experiment [7], in experiment [8], in [11], in experiment [12], in experiment [13] and in experiment [14]. Also, the result in experiment [15], in experiment [16], in experiment [17], in experiment [18] and in experiment [19] was inactive. In addition, the concentration at half-maximal activity (AC50) is 108 µM (active) in experiment [9] and 92.1 µM (active) in experiment [10].
Take `C[C@@H]1C[C@@H]([C@H](O)CC2CC(=O)NC(=O)C2)C(=O)[C@@H](C)C1`: the half-maximal activity concentration (AC50) in experiment [1] was 1.19 µM (active); in [3], 0.465 µM (active); in [8] it was 21.7 µM (active); in experiment [9], 7.46 µM (active); in experiment [10], 0.415 µM (active); in experiment [12], 0.564 µM (active). Moreover, the figures for the AC50 in experiment [13], in [18] and in experiment [19] were 1.11 µM (active), 11.1 µM (active) and 1.31 µM (active) [middle of 4 runs], respectively. The call in [2], in experiment [4], in experiment [5], in experiment [6], in experiment [7] and in experiment [11] was inactive. For the same compound, the call in experiment [14], in [15], in experiment [16], in experiment [17] and in experiment [18] was inactive.
